As a reminder, the inhibition is the change of the read-out against control, counted positive when it falls.

Molecules are shown by their SMILES. Unmarked numbers belong to inactive results. For part of these data: Entries with a potency or affinity are not part of this list. Activity calls are given as the source filed them. Unless noted, no rule for the calls is given here.

A short description of test [1]: antimalarial activity against Dd2 strain (AID 2302;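 active = growth inhibition above 50% at the single 2 µM test dose, taken to imply half-maximal potency below 2 µM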;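 also: 0% = DMSO untreated growth and 100% = chloroquine plus artemisinin killed control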). The following applies: P. falciparum Dd2 in RBCs, LDH growth readout, 72 h; at 2 µM; stronger effect = higher value.
Test [2] can be described thus: human hepatoma cell viability loss – ATP luminescence, cytotoxicity control for P. falciparum antimalarial project, primary screen (AID 2303;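 active = inhibition above 50%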;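 also: 0% = DMSO wells and 100% = digitonin-killed cells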). The following applies: HepG2 viability, 24-48 h, at 10 µM, stronger effect = higher value.
Test [3] concerns the target L-lactate dehydrogenase (Plasmodium falciparum (isolate CDC / Honduras)) (UniProt Q27743). Kind of test: PfLDH activity inhibition – cell lysate, 3D7 strain, counter-screen for P. falciparum growth inhibition project (AID 2304).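 Also: 0% = vehicle and 100% = reference inhibitor.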 The following applies: P. falciparum 3D7 crude extract, LDH APAD/NBT absorbance; at 2 µM; stronger effect = higher value.
The nature of test [4]: inhibition of 3D7 malaria parasite growth – strain 3D7 (AID 2306).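 Also: 0% = DMSO wells and 100% = chloroquine plus artemisinin control wells.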 The following applies: P. falciparum 3D7 erythrocytic growth, LDH absorbance, 72 h; at 2 µM; stronger effect = higher value.
Test [5] concerns the target Calcium-dependent protein kinase 1 (Plasmodium falciparum (isolate 3D7)) (UniProt P62344). Kind of test: PfCDPK1 kinase inhibitors, biochemical, TCAMS library (AID 1159585; cut-off not given, nearly all actives have IC50 up to about 0.98 µM;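 also: inhibitors leave more ATP so luminescence rises with inhibition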). The following applies: recombinant PfCDPK1, Kinase-Glo ATP depletion luminescence. (Kinase-Glo reads ATP consumption through a luciferase reaction.)
Test [6] has as its target Plasmodium falciparum protein kinase 6 (PK6, PF3D7_1337100) (UniProt Q8IDW1). Kind of test: PfPK6 kinase inhibitors, biochemical, TCAMS library (AID 1159586). The following applies: recombinant PfPK6, Kinase-Glo ATP depletion luminescence.
Test [7] has as its target Protein kinase 7 (PK7), Plasmodium falciparum 3D7 (PF3D7_0213400) (UniProt Q7YTF7). Nature of the test: inhibition of Plasmodium PK7 catalytic activity – biochemical, TCAMS antimalarial set, Kinase-Glo luminescence (AID 1159587). The following applies: recombinant PfPK7, Kinase-Glo ATP depletion luminescence.
Test [8] has as its target Calcium-dependent protein kinase 4 (Plasmodium falciparum (isolate 3D7)) (UniProt Q8IBS5). Kind of test: PfCDPK4 kinase inhibitors, biochemical, TCAMS library (AID 1159588; cut-off not given, nearly all actives have IC50 up to about 0.91 µM). The following applies: recombinant PfCDPK4, Kinase-Glo ATP depletion luminescence.

Sequence of Calcium-dependent protein kinase 1 (Plasmodium falciparum (isolate 3D7)) (P62344 whole entry, looked up): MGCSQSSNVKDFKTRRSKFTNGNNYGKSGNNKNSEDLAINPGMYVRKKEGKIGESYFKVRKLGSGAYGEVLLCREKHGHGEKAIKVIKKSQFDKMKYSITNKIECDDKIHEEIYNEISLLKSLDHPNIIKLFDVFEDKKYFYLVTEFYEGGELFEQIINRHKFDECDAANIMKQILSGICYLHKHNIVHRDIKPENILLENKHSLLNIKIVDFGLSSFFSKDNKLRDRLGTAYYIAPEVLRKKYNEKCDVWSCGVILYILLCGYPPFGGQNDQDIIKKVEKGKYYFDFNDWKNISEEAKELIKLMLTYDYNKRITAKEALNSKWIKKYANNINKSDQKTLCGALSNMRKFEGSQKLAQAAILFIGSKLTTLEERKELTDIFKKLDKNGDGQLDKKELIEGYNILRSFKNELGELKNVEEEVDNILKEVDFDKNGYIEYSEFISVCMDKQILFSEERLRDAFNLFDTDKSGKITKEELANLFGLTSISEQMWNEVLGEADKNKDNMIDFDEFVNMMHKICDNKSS
Sequence of Calcium-dependent protein kinase 4 (Plasmodium falciparum (isolate 3D7)) (Q8IBS5 whole entry, looked up): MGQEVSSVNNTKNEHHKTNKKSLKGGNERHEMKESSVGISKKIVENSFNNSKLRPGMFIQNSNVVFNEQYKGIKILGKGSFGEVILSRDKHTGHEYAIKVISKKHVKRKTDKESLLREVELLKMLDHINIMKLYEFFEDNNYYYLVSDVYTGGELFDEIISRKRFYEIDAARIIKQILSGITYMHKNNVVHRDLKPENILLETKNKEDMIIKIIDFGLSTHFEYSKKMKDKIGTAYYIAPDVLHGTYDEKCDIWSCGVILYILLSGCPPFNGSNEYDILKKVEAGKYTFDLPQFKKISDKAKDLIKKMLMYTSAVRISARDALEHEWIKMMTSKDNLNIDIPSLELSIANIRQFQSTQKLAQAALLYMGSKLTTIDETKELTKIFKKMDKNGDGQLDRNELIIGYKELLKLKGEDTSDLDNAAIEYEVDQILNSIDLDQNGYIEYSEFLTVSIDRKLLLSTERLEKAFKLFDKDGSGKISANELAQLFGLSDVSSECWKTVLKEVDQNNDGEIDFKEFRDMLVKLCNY
Sequence of Plasmodium falciparum protein kinase 6 (PK6, PF3D7_1337100) (Q8IDW1 1-305): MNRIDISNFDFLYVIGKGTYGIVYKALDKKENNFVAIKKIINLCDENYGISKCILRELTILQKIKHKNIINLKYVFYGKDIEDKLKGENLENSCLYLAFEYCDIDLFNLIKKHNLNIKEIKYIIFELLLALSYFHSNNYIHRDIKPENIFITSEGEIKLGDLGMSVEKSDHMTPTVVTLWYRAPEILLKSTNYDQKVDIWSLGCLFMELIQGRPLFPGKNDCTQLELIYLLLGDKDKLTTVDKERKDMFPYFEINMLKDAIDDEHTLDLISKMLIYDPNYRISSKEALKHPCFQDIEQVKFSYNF
Sequence of Protein kinase 7 (PK7), Plasmodium falciparum 3D7 (PF3D7_0213400) (Q7YTF7 1-343): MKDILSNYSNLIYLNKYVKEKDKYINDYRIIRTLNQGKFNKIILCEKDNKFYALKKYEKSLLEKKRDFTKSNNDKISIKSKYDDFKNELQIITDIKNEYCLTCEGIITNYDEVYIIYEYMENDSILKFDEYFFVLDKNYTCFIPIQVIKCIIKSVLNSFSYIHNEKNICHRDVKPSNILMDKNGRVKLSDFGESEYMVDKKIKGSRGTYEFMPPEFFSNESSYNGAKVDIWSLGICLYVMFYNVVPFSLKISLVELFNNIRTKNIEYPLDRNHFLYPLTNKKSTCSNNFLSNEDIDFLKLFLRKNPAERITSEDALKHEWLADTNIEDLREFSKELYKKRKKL
Sequence of L-lactate dehydrogenase (Plasmodium falciparum (isolate CDC / Honduras)) (Q27743 whole entry, looked up): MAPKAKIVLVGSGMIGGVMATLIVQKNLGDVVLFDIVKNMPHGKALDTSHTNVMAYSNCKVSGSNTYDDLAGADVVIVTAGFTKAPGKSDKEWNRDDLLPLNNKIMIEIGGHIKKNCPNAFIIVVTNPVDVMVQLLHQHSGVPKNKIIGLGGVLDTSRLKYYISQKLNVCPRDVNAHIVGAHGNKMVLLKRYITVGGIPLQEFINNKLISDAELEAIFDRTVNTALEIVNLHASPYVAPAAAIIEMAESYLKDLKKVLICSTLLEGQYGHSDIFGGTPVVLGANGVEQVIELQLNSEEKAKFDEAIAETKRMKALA

With `CO/C(=C\C=C\c1cc2cc(Cl)c(Cl)cc2[nH]1)C(=O)NC1CCN(CCOc2ccccc2)CC1`, the growth inhibition was 94% (active) in test [1] and 101% (active) in test [4]. The inhibition was 35% in test [2] and -3% in test [3]. In addition, the outcome in test [5], in test [6], in test [7] and in test [8] was inactive.

As for `COCn1ncc2cc(-c3cccc(NC(=O)c4csc(NC(C)=O)n4)c3)ccc21`, the growth inhibition in test [1] was 68% (active); in test [4] it was 89% (active). The figures for the inhibition in test [2] and in test [3] were 0% and 7%, respectively. Moreover, the result in test [5], in test [6], in test [7] and in test [8] was inactive.

`C=C[C@]1(C)C[C@@H](OC(=O)CNC[C@@H](O)CN2C[C@H](c3ccnc4ccc(OC)nc34)OC2=O)[C@]2(C)[C@H](C)CC[C@]3(CCC(=O)[C@H]32)[C@@H](C)[C@@H]1O`: the values for the growth inhibition in test [1] and in test [4] were 82% (active) and 89% (active), respectively. The inhibition in test [2] was 0%; in test [3], -3%. In addition, the outcome in test [5], in test [6], in test [7] and in test [8] was inactive.

Take `COc1ccc(NS(=O)(=O)c2cc(NC(=O)Cn3ccccc3=O)ccc2N2CCCCC2)cc1`: the growth inhibition in test [1] is 83% (active); in test [4], 92% (active). The figures for the inhibition in test [2] and in test [3] were 20% and 1%, respectively. Further, the outcome in test [5], in test [6], in test [7] and in test [8] was inactive.

For the compound `Cc1cc(NC2CCN(Cc3ccccc3)CC2)nc(NCCCCc2ccccc2)n1`, the growth inhibition was 60% (active) in test [1] and 100% (active) in test [4]. For the same compound, the inhibition was 65% (active) in test [2] and 2% in test [3]. In addition, the result in test [5], in test [6], in test [7] and in test [8] was inactive.

For the compound `Nc1ncc(-c2cccc(CCN3CCOCC3)c2)cc1-c1nc2ccc(Br)cc2[nH]1`, the growth inhibition in test [1] was 98% (active); in test [4], 101% (active). Moreover, the inhibition in test [2] was 60% (active); in test [3] it was 4%. Besides, the outcome in test [5], in test [6], in test [7] and in test [8] was inactive.

For `COc1ccc2nccc([C@@H](O)CN3CCC(NC(=O)c4[nH]c5ccccc5c4-c4ccccc4)CC3)c2c1`, the results for the growth inhibition in test [1] and in test [4] were 68% (active) and 96% (active), respectively. Further, the values for the inhibition in test [2] and in test [3] were 18% and 0%, respectively. Besides, the result in test [5], in test [6], in test [7] and in test [8] was inactive.

For `CC(C)c1sc(N2CCN(C)CC2)nc1C(=O)NCCc1ccc(Cl)c(Cl)c1`, the results for the growth inhibition in test [1] and in test [4] were 79% (active) and 98% (active), respectively. Besides, the inhibition was 10% in test [2] and -2% in test [3]. For the same compound, the outcome in test [5], in test [6], in test [7] and in test [8] was inactive.

In the case of `CN(C)CCCOc1ccc(CNCC(C)(C)c2nc(-c3ccc(Cl)c(O)c3)c(-c3ccncc3)[nH]2)cc1`, the figures for the growth inhibition in test [1] and in test [4] were 58% (active) and 102% (active), respectively. The inhibition in test [2] is 64% (active); in test [3], -2%. Also, the outcome in test [5], in test [6], in test [7] and in test [8] was inactive.

For the compound `CC(C)CNCc1cccc(-c2ccc(CN(CCCN3CCN(C)CC3)C(=O)/C=C/c3ccccc3)cc2)c1`, the growth inhibition in test [1] is 90% (active); in test [4] it was 92% (active). Moreover, the inhibition is 48% in test [2] and -2% in test [3]. Moreover, the outcome in test [5], in test [6], in test [7] and in test [8] was inactive.

`CCNc1cc(C(=O)N[C@@H](Cc2ccccc2)[C@H](O)CNCCC(C)(C)C)c(F)c(N2CCCCS2(=O)=O)c1`: the growth inhibition was 93% (active) in test [1] and 98% (active) in test [4]. For the same compound, the inhibition in test [2] and in test [3] was 2% in each case. Besides, the outcome in test [5], in test [6], in test [7] and in test [8] was inactive.

In the case of `COCCN(C)CCCOc1cc2c(cc1OC)ncn2-c1cc(OCc2ccccc2C(F)(F)F)c(C(N)=O)s1`, the figures for the growth inhibition in test [1] and in test [4] were 49% and 98% (active), respectively. The inhibition was 24% in test [2] and 2% in test [3]. Further, the result in test [5], in test [6], in test [7] and in test [8] was inactive.

`CCCCCn1c(Sc2ccc(C#N)c([N+](=O)[O-])c2)nnc1-c1cc(OC)cc(OC)c1`: the growth inhibition in test [1] was 24%; in test [4] it was 93% (active). The inhibition in test [2] was 17%; in test [3], 1%. Moreover, the outcome in test [5], in test [6], in test [7] and in test [8] was inactive.

`Cc1noc(C)c1-c1cccc(CNCc2ccc(-c3ccc(-c4nc5ccc(C(F)(F)F)cc5[nH]4)cc3)cc2)c1`: the growth inhibition was 97% (active) in test [1] and 102% (active) in test [4]. Also, the figures for the inhibition in test [2] and in test [3] were 35% and 2%, respectively. Besides, the outcome in test [5], in test [6], in test [7] and in test [8] was inactive.

Take `O=C(N[C@@H](CC1CCCCC1)C(=O)NC1CCCCCC1)c1ccc(O)c(-c2ccc(Cl)c(Cl)c2)c1`: the growth inhibition in test [1] is 100% (active); in test [4], 99% (active). Besides, the values for the inhibition in test [2] and in test [3] were -3% and -2%, respectively. Moreover, the outcome in test [5], in test [6], in test [7] and in test [8] was inactive.

On to `Clc1ccc(CNc2ccnc(NCc3cccnc3N3CCCC3)n2)c(Cl)c1`, for which the results for the growth inhibition in test [1] and in test [4] were 53% (active) and 85% (active), respectively. Besides, the inhibition in test [2] was 37%; in test [3], -5%. Further, the result in test [5], in test [6], in test [7] and in test [8] was inactive.

With `COc1ccc2nccc([C@@H](O)CN3CCC(NCc4cc5cccc(O)c5c(=O)[nH]4)CC3)c2c1`, the growth inhibition in test [1] is 66% (active); in test [4] it was 99% (active). For the same compound, the values for the inhibition in test [2] and in test [3] were 8% and 3%, respectively. For the same compound, the outcome in test [5], in test [6], in test [7] and in test [8] was inactive.

On to `COc1ccccc1N1CCN(C(C(=O)NCc2cccc(F)c2)c2ccc(C)cc2)CC1` (centres undefined), for which the growth inhibition is 80% (active) in test [1] and 94% (active) in test [4]. Also, the inhibition in test [2] was 4%; in test [3], 1%. Further, the result in test [5], in test [6], in test [7] and in test [8] was inactive.

The record behind these values is PubChem BioAssay.
